About 83,000 compounds went through this panel and 20% of them were active in at least one assay; those are over-represented in the sample as a whole.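 Interpretation: 100, growth as untreated; towards 0, rising growth inhibition; 0, no net growth; 0 to -100, cell death. Compounds scoring below 10 were considered active.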 Values without a mark were called inactive. Active and inactive are the calls of the source.
How the values were obtained:
Assay in all cases: NCI-60 one-dose screen, 48 h (100 = growth as untreated, 0 = no growth, -100 = all killed)
Settings in all cases: 10 µM unless noted
[1] = system: DU-145 prostate
[2] = system: K-562 leukemia
[3] = system: MALME-3M melanoma
[4] = system: MDA-MB-231 breast
[5] = system: RXF 393 renal
[6] = system: SF-268 CNS
[7] = system: SF-295 CNS
[8] = system: SF-539 CNS
[9] = system: UACC-257 melanoma
[10] = system: M14 melanoma
[11] = system: HCT-15 colon
[12] = system: HT29 colon
[13] = system: SNB-75 CNS
[14] = system: SNB-19 CNS
[15] = system: U251 CNS
[16] = system: PC-3 prostate
[17] = system: SK-MEL-5 melanoma
[18] = system: UACC-62 melanoma
[19] = system: SK-MEL-28 melanoma
[20] = system: LOX IMVI melanoma

Row | SMILES | growth [1] | growth [2] | growth [3] | growth [4] | growth [5] | growth [6] [%] | growth [7] | growth [8] | growth [9] | growth [10] | growth [11] | growth [12] | growth [13] | growth [14] [%] | growth [15] | growth [16] | growth [17] | growth [18] | growth [19] | growth [20] [%]
1 | O=C(NCc1cccnc1)c1cc(-c2csc3c(=O)cc(N4CCOCC4)oc23)cc2c1OCCO2 | 70% | 24.8% | 47.9% | 21.5% | 40.6% | 53 | 30% | 10.6% | 47% | 43.4% | 66.5% | 18% | -9.26% (active) | 47.5 | 51.8% | 38.6% | 39.6% | 12.2% | 49% | 
2 | CCOC(=O)c1c(C)nc2c(c1N)/C(=C/c1cc(OC)c(OC)c(OC)c1)C(=O)N2c1ccc(OC)cc1 | 16.3% | 23.4% | 76% | 67% | 87.2% | 45.9 | 88.1% | 80.2% | 73.6% | 43.6% | 31.3% | 26.2% |  | 47.9 | 43.6% | 50.1% | 69.5% | 67.3% | 70.2% | 14.6
3 | CNC(=O)c1c(NC(=O)c2ccc(C(C)(C)C)cc2)sc2c1CCC(=O)C2 | 27.7% | 5.54% (active) | -12.8% (active) | -20.5% (active) | -11.3% (active) | 14 | 2.19% (active) | -51.9% (active) | 16.8% | 3.53% (active) | -20.5% (active) | 3.63% (active) |  | 17.7 | 4.12% (active) | -0.67% (active) | -83.1% (active) | 0.579% (active) | 12.2% | 
4 | NC(=Nc1ccc(N)cc1)C(N)=Nc1ccc(N)cc1 | 106% | 81.7% | 135% | 93.5% | 84.1% | 104 | 111% | 96.9% | 31.8% | 99.7% | 98.5% | 113% | 91.8% | 102 | 101% |  | 98.7% | 104% | 117% | 97.2
5 | CC(=O)Nc1ccc2c(c1)Cc1c(F)cccc1-2 | 102% | 120% | 130% | 101% | 99% | 83.7 | 109% | 99.4% | 110% | 119% | 108% | 111% | 73.7% | 107 | 107% | 88.4% |  | 98.9% | 117% | 103
6 | CCOC(=O)c1ccc(NC(=O)CCCN(CC)CC)cc1 | 105% | 97.7% | 98.5% | 114% | 130% | 104 | 103% | 103% | 108% | 91.3% | 105% |  | 106% | 111 | 98.2% | 78.3% | 110% | 104% | 109% | 97.7
7 | Clc1cnc(Nc2ccc(OCCN3CCCC3)cc2)nc1NCc1ccco1 | 17.5% | 16.4% | 26.1% | -5.14% (active) | -37.7% (active) | 21.1 | 31.2% | -14.2% (active) | 49.1% | 35.1% | 6.01% (active) | 11.3% |  | 38.6 | 19.6% | 28.7% | 46.1% | 46.5% | 51.7% | 
8 | CC(C)n1nc(C#Cc2cccc3cc(-c4cccc(C(F)(F)F)c4)ncc23)c2c(N)ncnc21 | 89.4% | 2.23% (active) | 93.1% | 59.8% | 81.7% | 76 | 91% | 54.4% | 82.7% | 56.2% | 64.3% | 29.7% | -4.27% (active) | 99.6 | 63.6% | 59.6% | 85.1% |  | 83.3% | 58.1
9 | N=c1ccn2c(n1)OC1C(O)C(CO)OC12 (centres undefined) | 11.7% | 94.5% | 43.5% | 91.7% | 28.7% | 40.9 | 36.7% | 25.1% | 54.6% | -25.5% (active) | 49.9% | 34.4% | 11.4% | 44 | 37.7% |  | 45.9% | 43.9% | 53.3% | 10.3
10 | COc1cc(CNC(=O)/C=C/C=C/c2ccc3c(c2)OCO3)ccc1OCc1cn(-c2ccc(Cl)c(Cl)c2)nn1 | -32.3% (active) | 5.49% (active) | -54.7% (active) | 5.5% (active) | -24% (active) | 18 | -39% (active) | 74.4% | -17.4% (active) | -30.4% (active) | -49.9% (active) | 5.61% (active) | -36.8% (active) | 20.5 | -57.5% (active) | -11% (active) | -41.1% (active) |  | 6.52% (active) | 11.6
11 | C=C1C(=O)O[C@H]2[C@H]1CC/C(Cn1cc(CNCCc3c[nH]c4ccc(Cl)cc34)nn1)=C\CC[C@@]1(C)O[C@@H]21 | 83.6% | 2.7% (active) | 53.9% | 59.7% | 16% | 77.9 | 95.4% | 53.6% | 53.4% | 66.1% | 88.6% | 21.2% | 69.6% | 83.7 | 60.2% | 75% | 86.6% |  | 81.5% | 62
12 | O=c1cc(-c2ccc(OCc3ccccc3)cc2)oc2c(I)c(OCc3ccccc3)cc(OCc3ccccc3)c12 | 105% | 84.3% | 107% | 110% | 139% | 99 | 99% | 100% | 95.9% | 95.6% | 104% | 105% |  | 104 | 90.1% | 94.7% | 85.1% | 90.3% | 107% | 101
13 | COC(=O)c1ccc(CSc2nnc(-c3ccncc3)o2)cc1 | 114% | 93.9% | 103% | 106% | 122% | 101 | 109% | 98.7% | 99% | 102% | 108% | 109% | 81.9% | 110 | 104% | 87.5% | 112% |  | 107% | 
14 | COC(=O)CNC(=O)C(=O)c1c(O)c(O)c(C(C)C)c2cc(C)c(-c3c(C)cc4c(C(C)C)c(O)c(O)c(C(=O)C(=O)NCC(=O)OC)c4c3O)c(O)c12 | 24.9% | 14.7% | 46.2% | -13.6% (active) | 53.8% | 26.8 | 1.96% (active) | 18.9% | 52.1% | 36.7% | 18.3% | 6.08% (active) |  | 18.5 | 4.8% (active) | 18.7% | 50.1% | 48.5% | 44.7% | 21.2
15 | COc1ccc(-n2ncn(CCCCCCn3cnn(-c4ccc(OC)cc4)c3=O)c2=O)cc1 | 101% | 72.7% | 95.7% | 87.4% | 98.2% | 91.4 | 93.6% | 91.7% | 101% | 97.5% | 95.3% | 101% | 79.8% | 90.3 | 94.3% | 84.8% | 95.2% |  | 98% | 
16 | CCCCOc1ccc(NC(=O)n2nc(N=NN(C)C)c3ccc(Cl)cc32)cc1 | 106% | 93.7% | 122% | 104% | 112% | 102 | 101% | 104% | 125% | 89.4% | 105% | 98.1% | 89.1% | 106 | 118% | 88.5% | 107% |  | 106% | 

From PubChem BioAssay (NCI)
